According to PubChem BioAssay (EPA / NIEHS):
“And” between values parts separate entries of the source, which are not always exact repeats. Equal values may be shown once. Where a structure was tested more than once in an assay, its records may differ in their call. The source made the active and inactive calls. How the source made its calls: active means hit-call score of the fitted dose curve at least 0.9, where 1 is the maximum; inactive means score below 0.9.

Legend:
[1] = read-out: Interleukin-8 (IL8), CXCL8 (gene 3576); assay: BSK_MyoF_IL8: BioMAP Diversity Plus: MyoF Assay for Interleukin-8 (IL8) Biomarker Activity (AID 2284261); settings: primary human lung fibroblasts
Procedure, shortened: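 ELISA read-out of IL-8 from primary human lung fibroblasts, 24 h post-dose; positive-direction curve fitting relative to DMSO vehicle baseline.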

[2] = read-out: Decorin, DCN (gene 1634); assay: BSK_MyoF_Decorin: BioMAP Diversity Plus: MyoF Assay for Decorin Biomarker Activity (AID 2284265); settings: primary human lung fibroblasts
Procedure, shortened: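 Human lung fibroblasts in the MyoF system were exposed to compound for 24 h, after which decorin was quantified by ELISA. Activity was fitted in the positive direction relative to DMSO negative control.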

[3] = read-out: CD69, CD69 (gene 969); assay: BSK_IMphg_CD69: BioMAP Diversity Plus: IMphg Assay for CD69 Biomarker Activity (AID 2284257); settings: primary human endothelial cells with macrophages
Description: BSK_IMphg is a cell-based, multiplexed-readout assay that uses venular endothelial cells and macrophages, a human vascular primary cell, with measurements taken at 24 hours after chemical dosing in a microplate: 96-well plate.BSK_IMphg_CD69 is an assay component measured in the BSK_IMphg assay. It measures CD69 antibody related to regulation of gene expression using ELISA technology.Data from the assay component BSK_IMphg_CD69 was analyzed at the endpoint, BSK_IMphg_CD69, in the positive analysis fitting direction relative to DMSO as the negative control and baseline of activity. Using a type of binding reporter, gain or loss-of-signal activity can be used to understand protein changes. To generalize the intended target to other relatable targets, this assay endpoint is annotated to the 'cytokine' intended target family, where the subfamily is 'inflammatory factor'.
(§1) The levels of cell surface (or secreted, indicated by the prefix "s") biomarker endpoints were measured by ELISA. Overt cytotoxicity to cells in confluent adherent cultures (all systems other than the BT system) was assessed by measuring total protein levels using sulforhodamine B (SRB) staining in parallel cultures at the time of biomarker measurements, indicated as SRB endpoints. For proliferation assays for adherent cell types, individual cell types are cultured at sub-confluence and relative cell numbers quantified by SRB staining at time points optimized for each system (48 h: 3C and CASM3C systems; 72 h: BT and HDF3CGF systems; 96 h: SAg system). SRB was performed by staining cells with 0.1% SRB after fixation with 10% TCA and reading wells at 560 nm.Viability and proliferation of PBMC (T cells) was quantified by Alamar Blue reduction for the SAg and BT systems. For PBMC viability (referred to as PBMC Cytotoxicity within the assay endpoint names), cells were plated (75,000/well in a 96-well plate) and then chemical samples added for 1 h before addition of activators, SEB and TSST-1 (20 ng/mL final concentration each). Cells were incubated for 90 h. Then, Alamar Blue (20 uL/well) (Invitrogen, Cat DAL1100) was added for 6 h, and the plates were read with a fluorescence microplate reader at 546/580 nm (excitation/emission). For PBMC proliferation, cells were plated and activated as above but incubated for only 16 h prior to addition of Alamar Blue. Plates were read after 6 h.

[4] = read-out: Eotaxin 3, CCL26 (gene 10344); assay: BSK_BF4T_Eotaxin3: BioMAP Diversity Plus: BF4T Assay for Eotaxin 3 Biomarker Activity (AID 2284258); settings: primary human bronchial epithelial cells with fibroblasts
Description: (§2) BSK_BF4T is a cell-based, multiplexed-readout assay that uses bronchial epithelial cells and dermal fibroblasts, a human vascular primary cell, with measurements taken at 24 hours after chemical dosing in a microplate: 96-well plate.BSK_BF4T_Eotaxin3 is an assay component measured in the BSK_BF4T assay. It measures Eotaxin-3 antibody related to regulation of gene expression using ELISA technology.Data from the assay component BSK_BF4T_Eotaxin3 was analyzed at the endpoint, BSK_BF4T_Eotaxin3, in the positive analysis fitting direction relative to DMSO as the negative control and baseline of activity. Using a type of binding reporter, gain or loss-of-signal activity can be used to understand protein changes. To generalize the intended target to other relatable targets, this assay endpoint is annotated to the 'cytokine' intended target family, where the subfamily is 'chemotactic factor'.
as §1

[5] = read-out: Monocyte Chemoattractant Protein-1 (MCP1), CCL2 (gene 6347); assay: BSK_BF4T_MCP1: BioMAP Diversity Plus: BF4T Assay for Monocyte Chemoattractant Protein-1 (MCP1) Biomarker Activity (AID 2284259); settings: primary human bronchial epithelial cells with fibroblasts
Procedure, shortened: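 MCP-1 ELISA readout taken 24 h after dosing in the BF4T system (bronchial epithelial cells plus dermal fibroblasts). Parallel SRB total-protein staining flagged cytotoxicity; DMSO served as baseline, positive fitting direction.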

[6] = read-out: Intercellular Adhesion Molecule 1 (ICAM1), ICAM1 (gene 3383); assay: BSK_BF4T_ICAM1: BioMAP Diversity Plus: BF4T Assay for Intercellular Adhesion Molecule 1 (ICAM1) Biomarker Activity (AID 2284260); settings: primary human bronchial epithelial cells with fibroblasts
Procedure, shortened: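 ICAM-1 levels measured by ELISA after 24 h chemical treatment of bronchial epithelial cell/dermal fibroblast co-cultures, read against DMSO baseline. Overt cytotoxicity checked in parallel cultures by sulforhodamine B staining.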

[7] = read-out: CD90, THY1 (gene 7070); assay: BSK_BF4T_CD90: BioMAP Diversity Plus: BF4T Assay for CD90 Biomarker Activity (AID 2284262); settings: primary human bronchial epithelial cells with fibroblasts
Description: as §2, with “plate.BSK_BF4T_CD90” for “plate.BSK_BF4T_Eotaxin3”, “CD90” for “Eotaxin-3”, “BSK_BF4T_CD90” for “BSK_BF4T_Eotaxin3”, “BSK_BF4T_CD90,” for “BSK_BF4T_Eotaxin3,”, “'inflammatory” for “'chemotactic”
as §1

[8] = read-out: Interleukin-8 (IL8), CXCL8 (gene 3576); assay: BSK_BF4T_IL8: BioMAP Diversity Plus: BF4T Assay for Interleukin-8 (IL8) Biomarker Activity (AID 2284263); settings: primary human bronchial epithelial cells with fibroblasts
Procedure, shortened: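 Human bronchial epithelial cells with dermal fibroblasts co-culture; IL-8 measured by ELISA 24 hours after dosing, fitted vs DMSO. Cytotoxicity tracked in parallel cultures by SRB total-protein staining.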

[9] = read-out: Interleukin-1 alpha (IL1a), IL1A (gene 3552); assay: BSK_BF4T_IL1a: BioMAP Diversity Plus: BF4T Assay for Interleukin-1 alpha (IL1a) Biomarker Activity (AID 2284264); settings: primary human bronchial epithelial cells with fibroblasts
Procedure, shortened: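 ELISA read-out of IL-1α from bronchial epithelial cell/dermal fibroblast co-cultures 24 h after compound addition. Increases scored against DMSO negative control. Cytotoxicity monitored by sulforhodamine B staining of parallel cultures.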

[10] = read-out: KRT18 (gene 3875); assay: BSK_BF4T_Keratin818: BioMAP Diversity Plus: BF4T Assay for Keratin 818 Biomarker Activity (AID 2284266); settings: primary human bronchial epithelial cells with fibroblasts
Procedure, shortened: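 Keratin 8/18 levels quantified by ELISA after 24 h chemical treatment of bronchial epithelial cell/dermal fibroblast co-cultures, fitted in positive direction relative to DMSO. Parallel SRB staining tracks overt cytotoxicity.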

Compound: c1ccc(Sc2ccccc2)cc1
- AC50 [1]: 30.6 µM (active)
- AC50 [2]: 36.5 µM (active)

Compound: c1ccc2c(c1)-c1ccc3ccc4cccc5cc-2c1c3c45
- outcome [1]: inactive
- outcome [2]: inactive

Compound: CCC(=O)OCC=Cc1ccccc1
- outcome [1]: inactive
- outcome [2]: inactive

Compound: CC1=CC(C)C(C=O)C(C)C1 (stereo not given) (tested in a mixture with another compound)
- outcome [1]: inactive
- outcome [2]: inactive

Compound: CC(=O)CCC=C(C)CCC=C(C)C
- outcome [1]: inactive
- outcome [2]: inactive

Compound: CC1(C)[C@H](C=C(Cl)Cl)[C@H]1C(=O)OCc1cccc(Oc2ccccc2)c1
- outcome [1]: inactive
- outcome [2]: inactive

Compound: O=S(=O)(O)C(F)(F)C(F)(F)OC(F)(F)C(F)(F)F
- outcome [3]: inactive
- outcome [4]: inactive
- outcome [5]: inactive
- outcome [6]: inactive
- outcome [1]: inactive
- outcome [7]: inactive
- outcome [8]: inactive
- outcome [9]: inactive
- outcome [2]: inactive
- outcome [10]: inactive

Compound: C=CC(=O)OCC(CO)(COC(=O)C=C)COC(=O)C=C
- AC50 [1]: 4.24 µM (active)
- AC50 [2]: 3.97 µM (active)

Compound: O=C1OC2(c3ccc(O)cc3Oc3cc(O)ccc32)c2ccccc21
- outcome [1]: inactive
- outcome [2]: inactive

Compound: Nc1ccc(N)c([N+](=O)[O-])c1
- outcome [1]: inactive
- outcome [2]: inactive

Compound: O=C(O)C(F)(F)OC(F)(F)C(F)(F)OC(F)(F)C(F)(F)C(F)(F)C(F)(F)F
- AC50 [3]: 40.3 µM (active)
- outcome [3]: inactive
- AC50 [4]: 5.34 µM (active) and 2.49 µM (active)
- AC50 [5]: 8.8 µM (active) and 220 nM (active)
- outcome [6]: inactive
- outcome [1]: inactive
- outcome [7]: inactive
- AC50 [8]: 1.82 µM (active) and 4.77 µM (active)
- outcome [9]: inactive
- outcome [2]: inactive
- outcome [10]: inactive

Compound: OCC(F)(OC(F)(F)C(F)(OC(F)(F)C(F)(F)C(F)(F)F)C(F)(F)F)C(F)(F)F (stereo not given)
- outcome [3]: inactive
- outcome [4]: inactive
- AC50 [5]: 4.19 µM (active)
- outcome [5]: inactive
- outcome [6]: inactive
- outcome [1]: inactive
- outcome [7]: inactive
- outcome [8]: inactive
- outcome [9]: inactive
- outcome [2]: inactive
- outcome [10]: inactive
